Inconclusive results are not listed. A call without a number means that no potency is given here. The source made the active and inactive calls. Calls follow the shape of the dose curve; as a rule, active = well fitted cell-killing curve with a large enough effect; inconclusive = small, poorly fitted or top-dose-only effect, or effect the other way; inactive = no such curve, though single readings can be large or run the other way.
Experiment: Quantitative highthroughput screen to assess conditional lethalithy of SEM cells grown in RPMI1640 with dialyzed fetal bovine serum (RPMI+ds) (AID 1963884); also: nearly all actives have a fitted effect of over 35% in size
Settings: SEM B-ALL cells, RPMI+dialyzed FBS, CellTiter-Glo viability, 48 h; series mostly up to 45.8 µM
Description: Assay Provider: Jason Cantor Ph.D.
Department of Biochemistry
University of Wisconsin-Madison, Madison, WI, USA
Chemical screening studies have identified drug sensitivities across hundreds of cancer cell lines but most putative therapeutics fail to translate. Discovery and development of drug candidates in models that more accurately reflect nutrient levels in human blood is a major challenge. Here we performed high-throughput screens in conventional versus Human Plasma-Like Medium (HPLM) to identify compounds that were "missed" when screening using the artificial culture condition. Sets of conditional anticancer compounds spanned phases of clinical development and included non-oncology drugs were assessed. […] We also traced conditional phenotypes for several chemotherapeutics to availability of HPLM-specific metabolites and confirmed others for compounds whose reported targets are encoded by nonessential genes. Our findings establish generalizable strategies for exploiting conditional lethality in HPLM to reveal therapeutic candidates and mechanisms of action in cancer cells.
Described herein are the results of each viability screens against three cell lines: NOMO1 (an acute myeloid leukemia cell line); P12-Ichikawa (a T-cell acute lymphoblastic leukemia); and SEM (a B-cell ALL). Each assay was screened using 3 different cell culture media: homemade human plasma-Like medium with 10% dialyzed fetal bovine serum (HPLM+ds); RPMI1640 with 10% untreated FBS and 5mM glucose (RPMI+s); and RPMI1640 with 10% dialyzed fetal bovine serum and 5 mM glucose (RPMI+ds).
PROTOCOL TABLE (as described by Inglese J, Shamu CE and Guy RK. 2007)
SEQUENCE No. (e.g., 1, 2, 3, etc.); […] (e.g., Cells, Incubation, Reagent, etc.); VALUE and DESCRIPTION.
1; Cells; 5 uL; white, solid bottom 1536-well Greiner assay plate.
2; Compounds; 23 nL; Kalypsis pin tool (Wako USA) equipped with a 1536-well pin head to transfer to the assay plates.
3; Incubation; 48 hours; 37C incubation.
4; Reagent; 3 uL; CellTiter Glo (Promega).
5; Incubation; 5 min, room temperature
6; Detection; Luminescence, Viewlux PerkinElmer.
NOTES (numbers refer to Sequence numbers above)
1. Briefly, 5 ul of cell reagent was dispensed using a Multidrop Combi Dispenser. The NOMO1 and SEM cells were plated at 500 cells/well and the P12-Ichikawa line at 1000 cells/well.
2. After seeding the cells, 23 nL of MIPE 4.1 library compounds (in DMSO) were added to each plate using a Kalypsys 1536 Pintool dispenser. Bortezomib at final concentration of […] and DMSO were added to each plate as positive and negative controls respectively. For each screen, MIPE 4.1 compounds were added over an eleven-point concentration range […] in 3-fold dilutions.
3. Each plate was covered with a stainless steel gasketed lid to prevent evaporation and incubated for 48 hour at 37C, 95% relative humidity, and 5% CO2.
4-5. Three microliter CellTilter-GloTM luminescent substrate mix (Promega) reagent was added to the assay plate and incubated at room temperature for 5 min.
6. The luminescence signal was measured using a ViewLux (PerkinElmer) multiplate reader with a 2 second exposure time per plate. Data for each compound were normalized as percent viability such that measurements for DMSO and the empty well controls in each plate were defined as 100% and 0%, respectively.
In the case of `C[C@]12CC[C@H]3[C@@H](CCC4=CC(=O)CC[C@@]43C)[C@H]1CC[C@H]2O`, the Potency is reported as “inactive”. For `COc1ccc2c(c1)[C@]13CCCCC1C(C2)N(C)CC3` (stereo not given in full), the Potency was “inactive”. In the case of `O=c1[nH]c2ccc(Cl)cc2c(N[C@@H]2CN3CCC2CC3)c1-c1nc2ccccc2[nH]1`, the Potency is reported as 66.2 nM (active). With `CN1C(=O)COc2c(C(=O)NC3CN4CCC3CC4)cc(Cl)cc21` (stereo not given) the Potency was “inactive”. In the case of `CC1(N2CCC(n3c([C@@H]4CCCNC4)nc4ccccc43)CC2)CCCCCCC1`, the Potency is reported as “inactive”. In the case of `CC(C)[C@]12O[C@@H]1[C@@H]1O[C@]13[C@]1(O[C@H]1C[C@@H]1C4=C(CC[C@@]13C)C(=O)OC4)[C@H]2O`, the Potency is reported as 1.2 nM (active). In the case of `CCC1(c2ccc(N)cc2)CCC(=O)NC1=O` (stereo not given), the Potency is reported as “inactive”. For `COC(=O)[C@@H](N)CCCN=C(N)N[N+](=O)[O-]`, the Potency was “inactive”. With `C[C@@H]1O[C@@H](O[C@@H]2C=C3CC[C@@H]4[C@@H](CC[C@]5(C)[C@H](c6ccc(=O)oc6)CC[C@@]45O)[C@@]3(C)CC2)[C@H](O)[C@H](O)[C@H]1O` the Potency was 37.2 nM (active). For `CC(C)(C)c1cc(C=C(C#N)C#N)cc(Br)c1O`, the Potency was “inactive”. For `CCOC(=O)Nc1ccc(NCc2ccc(F)cc2)cc1N`, the Potency was “inactive”. In the case of `O=[N+]([O-])c1ncc[nH]1`, the Potency is reported as “inactive”. In the case of `C[C@]12CC[C@@H]3[C@@H](CCC4=CC(=O)CC[C@@H]43)[C@@H]1CC[C@@H]2OC(=O)CCc1ccccc1`, the Potency is reported as “inactive”. For `CC(C)N[C@@H]1CCn2c(=O)[nH]c3cccc(c32)[C@@H]1O`, the Potency was “inactive”. In the case of `CCNC(=O)C[C@@H]1N=C(c2ccc(Cl)cc2)c2cc(OC)ccc2-n2c(C)nnc21`, the Potency is reported as 1050 nM (active). In the case of `C[C@@H]1CC[C@@]2(OC1)O[C@H]1C[C@H]3[C@@H]4CC=C5C[C@@H](O[C@@H]6O[C@H](CO)[C@@H](O[C@@H]7O[C@@H](C)[C@H](O)[C@@H](O)[C@@H]7O)[C@H](O)[C@@H]6O[C@@H]6O[C@@H](C)[C@H](O)[C@@H](O)[C@@H]6O)CC[C@]5(C)[C@@H]4CC[C@]3(C)[C@@H]1[C@H]2C`, the Potency is reported as 14800 nM (active). With `CC(N[C@H]1C[C@H]1c1ccccc1)c1ccc2c(c1)OCCO2` (stereo not given in full) the Potency was “inactive”. In the case of `COC1=C[C@@H]2[C@@H]3Cc4ccc(OC)c(O)c4[C@]2(CCN3C)CC1=O`, the Potency is reported as “inactive”. For `Cc1ncc(OC[C@@]2(c3cccc(F)c3)C[C@H]2C(=O)Nc2ccc(F)cn2)c(C)n1`, the Potency was “inactive”. With `CC[C@H]1C=CC=CC[C@@H](C)[C@H](O)[C@@](C)(O)C(=O)[C@@H](C)[C@H](O)[C@@H](C)C(=O)[C@@H](C)[C@H](O)[C@@H](C)C=CC(=O)O[C@@H]2[C@@H](C)[C@H](CC1)O[C@]1(CC[C@H](C)[C@H](C[C@@H](C)O)O1)[C@H]2C` the Potency was 4690 nM (active). For `c1ccc2c(CN3CCNCC3)cccc2c1`, the Potency was “inactive”. With `CN[C@@H]1Cc2cccc3[nH]c(=O)n(c23)C1` the Potency was “inactive”. For `C[C@]12CC[C@H](O)CC1=CC[C@H]1[C@H]3CCC(=O)[C@@]3(C)CC[C@@H]12`, the Potency was “inactive”. In the case of `COC[C@@H](NC(C)=O)C(=O)NCc1ccccc1`, the Potency is reported as “inactive”. With `CNC(=O)c1ccc(N2C(=S)N(c3ccc(C#N)c(C(F)(F)F)c3)C(=O)C23CCC3)cc1F` the Potency was “inactive”. In the case of `O=C1CCC[C@@H]2[C@H]3CCCN4CCC[C@@H](CN12)[C@@H]34`, the Potency is reported as “inactive”. With `CC(=Cc1csc(C)n1)[C@@H]1C[C@H]2O[C@@H]2CCC[C@H](C)[C@@H](O)[C@@H](C)C(=O)C(C)(C)[C@@H](O)CC(=O)O1` the Potency was “inactive”. With `COc1cc2cc(c1Cl)N(C)C(=O)C[C@H](OC(=O)C(C)C)[C@]1(C)O[C@H]1[C@H](C)[C@@H]1C[C@@](O)(NC(=O)O1)[C@H](OC)C=CC=C(C)C2` the Potency was “inactive”. For `O=c1[nH]c2ccccc2n1CCCN1CCC(n2c(=O)[nH]c3cc(Cl)ccc32)CC1`, the Potency was “inactive”. In the case of `CC[C@@H]1[C@@H](C)O[C@@](O)([C@@H](C)[C@H](O)[C@H](C)[C@H]2OC(=O)C=CC=C[C@@H](C)[C@@H]([C@@H](C)[C@@H](O)[C@H](C)[C@@]3(O)C[C@H](O[C@H]4C[C@H](O)[C@H](O)[C@H](C)O4)[C@H](CC)[C@@H](C)O3)OC(=O)C=CC=C[C@@H]2C)C[C@H]1O[C@H]1C[C@H](O)[C@H](O)[C@H](C)O1`, the Potency is reported as 1870 nM (active). In the case of `CCCC[N+]1(C)[C@H]2CC(OC(=O)[C@H](CO)c3ccccc3)C[C@H]1[C@H]1O[C@H]12` (stereo not given in full), the Potency is reported as “inactive”. With `CCOc1ccccc1-n1c(C(C)N2CCN(C(=O)COc3ccc(Cl)cc3)CC2)nc2ccccc2c1=O` (stereo not given) the Potency was 588 nM (active). With `CCOC(=O)c1c(C(C#N)=CN)c2ccc(Cl)c(Cl)c2n1C` the Potency was “inactive”. With `CC[C@@]1(O)C(=O)OCc2c1cc1n(c2=O)Cc2cc3ccccc3nc2-1` the Potency was 26.4 nM (active). For `O=C(N[C@H]1CN2CCC1CC2)c1ccc(Cl)cc1`, the Potency was “inactive”. In the case of `CN(C)CCN(C)CCc1ccc(Cl)c(Cl)c1`, the Potency is reported as “inactive”. For `CCc1c(C(=O)C(N)=O)c2c(OCC(=O)O)cccc2n1Cc1ccccc1`, the Potency was “inactive”. With `CC(=O)OCC1=C(C(=O)O)N2C(=O)[C@@H](N)[C@@H]2SC1` the Potency was “inactive”. For `Cc1cc(SCc2sc(-c3ccc(C(F)(F)F)c(F)c3)nc2C)ccc1OCC(=O)O`, the Potency was “inactive”. In the case of `O=C(O)c1nn(Cc2ccc(Cl)cc2Cl)c2ccccc12`, the Potency is reported as “inactive”.
Potency is read from the fitted curve at half-maximal effect.
